# Reference: PubChem BioAssay (NCATS)
# Inconclusive results are not listed. Activity calls are given as the source filed them. Unless noted, the call rests on the fitted dose curve; in most records, active means well fitted curve in the direction sought with a large enough effect; inconclusive means small, poorly fitted or top-dose-only effect, or another doubt; inactive means no such curve, though single readings can be large; an effect the other way counts as inactive or inconclusive.
# How the values were obtained:
# [1] = molecular target: Rap guanine nucleotide exchange factor 3 (Homo sapiens) (UniProt O95398); assay: Counterscreen qHTS for agonist of cAMP-regulated guanine nucleotide exchange factor 3 (EPAC1) (AID 1645889); further: nearly all actives have a fitted effect of over 40% in size; further: potency means the concentration at half of the fitted maximal effect
# Summary of the method: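 Rap1B-BODIPY-GDP 250 nM + GDP 50 uM; cpds 7-pt, final 9.74 nM–152 uM (activator mode) or from 7.32 nM upwards (inhibitor mode); RT; FI 480/540 nm at 5 and 30 min, then ± cAMP, reread.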
# [2] = molecular target: Catechol O-methyltransferase (Homo sapiens) (UniProt P21964); assay: Confirmatory Screen for Target Class Profiling of Small Molecule Inhibitors of Methyltransferases (AID 1745852; calls by dose curve; further: potency means the concentration at half of the fitted maximal effect; on activity change, negative = inhibition: on the % scale 0 is the no-effect control and ±100 the full control effect); conditions: MTase-Glo luminescence, SAH detection, recombinant enzyme; measured here: COMT max response; stronger effect = lower value
# Sequence of Catechol O-methyltransferase (Homo sapiens) (P21964 whole entry, looked up): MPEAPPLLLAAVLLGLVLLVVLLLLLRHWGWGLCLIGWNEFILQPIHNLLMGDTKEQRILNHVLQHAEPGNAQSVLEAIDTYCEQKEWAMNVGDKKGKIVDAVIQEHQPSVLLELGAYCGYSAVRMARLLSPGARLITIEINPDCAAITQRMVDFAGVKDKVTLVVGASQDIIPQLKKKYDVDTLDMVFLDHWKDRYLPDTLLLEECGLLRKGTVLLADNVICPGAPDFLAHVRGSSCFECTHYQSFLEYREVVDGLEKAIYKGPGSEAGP
# [3] = molecular target: Guanidinoacetate N-methyltransferase (Homo sapiens) (UniProt Q14353); assay: as above; conditions: activity change, negative = inhibition: at 57.3 µM (top of the series) unless noted
# [4] = molecular target: Nicotinamide N-methyltransferase (Homo sapiens) (UniProt P40261); assay: as above; conditions: MTase-Glo luminescence, SAH detection, recombinant enzyme; measured here: NNMT max response; stronger effect = lower value
# Sequence of Nicotinamide N-methyltransferase (Homo sapiens) (P40261 whole entry, looked up): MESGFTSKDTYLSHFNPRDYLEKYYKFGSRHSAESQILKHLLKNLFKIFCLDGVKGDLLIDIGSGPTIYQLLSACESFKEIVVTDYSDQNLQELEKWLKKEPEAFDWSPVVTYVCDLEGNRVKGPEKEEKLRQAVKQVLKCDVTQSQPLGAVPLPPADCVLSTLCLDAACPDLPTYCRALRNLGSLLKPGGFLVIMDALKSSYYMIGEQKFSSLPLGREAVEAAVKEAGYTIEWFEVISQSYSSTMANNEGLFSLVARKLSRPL
# [5] = molecular target: Phenylethanolamine N-methyltransferase (Homo sapiens) (UniProt P11086); assay: as above; conditions: MTase-Glo luminescence, SAH detection, recombinant enzyme; measured here: PNMT max response; stronger effect = lower value
# Sequence of Phenylethanolamine N-methyltransferase (Homo sapiens) (P11086 whole entry, looked up): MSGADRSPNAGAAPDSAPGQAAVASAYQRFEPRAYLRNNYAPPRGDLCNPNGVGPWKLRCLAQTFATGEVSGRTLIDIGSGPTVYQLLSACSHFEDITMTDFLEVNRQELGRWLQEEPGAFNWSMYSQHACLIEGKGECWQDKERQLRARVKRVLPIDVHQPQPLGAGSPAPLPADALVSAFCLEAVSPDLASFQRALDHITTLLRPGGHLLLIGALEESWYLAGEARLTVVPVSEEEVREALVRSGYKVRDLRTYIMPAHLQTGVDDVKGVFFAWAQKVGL
# [6] = molecular target: DNA repair nuclease/redox regulator APEX1 (Homo sapiens) (UniProt P27695); assay: qHTS Validation Assay for Inhibitors of the Human Apurinic/apyrimidinic Endonuclease 1 (APE1) (AID 1705;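 further: TAMRA fluorescence gain over two minutes as APE1 cuts a quenched THF abasic duplex; on the % scale 0 is the no-effect control and ±100 the full control effect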)
# Sequence of DNA repair nuclease/redox regulator APEX1 (Homo sapiens) (P27695 whole entry, looked up): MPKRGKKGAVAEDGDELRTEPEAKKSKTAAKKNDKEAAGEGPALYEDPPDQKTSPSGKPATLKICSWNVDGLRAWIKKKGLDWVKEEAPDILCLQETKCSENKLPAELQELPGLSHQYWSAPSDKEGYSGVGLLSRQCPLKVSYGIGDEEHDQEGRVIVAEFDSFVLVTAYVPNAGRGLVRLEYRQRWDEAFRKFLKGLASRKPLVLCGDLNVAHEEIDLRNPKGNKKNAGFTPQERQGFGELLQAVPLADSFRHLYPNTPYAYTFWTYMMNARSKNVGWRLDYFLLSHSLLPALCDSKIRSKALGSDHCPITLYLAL
# Summary of the method: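 Read-out: TAMRA fluorescence (525 nm ex, 598 nm em) from cleavage of a quenched THF abasic-site duplex, 50 nM final; activity taken as intensity change between third and first of three reads 60 s apart.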
# [7] = Counterscreen for APE1 Inhibitors: Fluorescent Dye Displacement Validation Assay (AID 1707);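 further: plate controls were ThO with dsDNA and no compound for no effect and ThO without dsDNA for full effect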
# Summary of the method: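 Assay buffer: Tris-HCl pH7.5 with 50mM NaCl, 2 mM MgCl2, 0.01% Tween-20. Dye 250 nM, duplex 50 nM final. Readout: decrease in ThO endpoint fluorescence, 480 nm excitation, 540 nm emission.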
# [8] = qHTS for differential inhibitors of proliferation of Plasmodium falciparum line 7G8 (AID 1815);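 further: potency means the concentration at half of the fitted maximal effect; parasite growth measured after three days of incubation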
# [9] = qHTS for differential inhibitors of proliferation of Plasmodium falciparum line GB4 (AID 1816); conditions: Potency: Plasmodium falciparum GB4 proliferation inhibition;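 further: potency means the concentration at half of the fitted maximal effect; parasite growth measured after 72 h incubation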
# [10] = qHTS for differential inhibitors of proliferation of Plasmodium falciparum line 3D7 (AID 1876); further: potency means the concentration at half of the fitted maximal effect
# [11] = qHTS for differential inhibitors of proliferation of Plasmodium falciparum line Dd2 (AID 1882); conditions: Potency: Plasmodium falciparum Dd2 proliferation inhibition;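 further: plate controls were DMSO vehicle for no effect and 0.29 µM artemisinin for full effect; nearly all actives have a fitted effect of over 65% in size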
# Summary of the method: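 Dd2-infected erythrocytes (0.3% parasitemia, 2.5% hematocrit final) incubated with compound 72 h at 37 C, 5% CO2; lysed with saponin/Triton buffer containing SYBR Green I, incubated overnight in the dark, then read by fluorescence (485/535 nm). Normalized to 0.29 uM artemisinin and DMSO.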
# [12] = qHTS for differential inhibitors of proliferation of Plasmodium falciparum line W2 (AID 1883); conditions: Potency: Plasmodium falciparum W2 proliferation inhibition;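 further: potency means the concentration at half of the fitted maximal effect; parasites grown with compound for 72 h before lysis and staining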
# [13] = qHTS Assay for Modulators of Human Peripheral Myelin Protein 22 (PMP22) Expression/Activity (AID 1967; active means well fitted curve in the direction sought with a large enough effect in the signal ratio; the % refers to the signal ratio;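 further: 0% = untreated cells and 100% end not stated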)
# Summary of the method: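 Mouse MSC80 Schwann line, Pmp22 promoter–CBG68 reporter, EF-alpha–CBR internal control. 24h compound exposure, 37 °C/5% CO2, DMEM + 10% FBS. Readout: corrected green/red luminescence ratio, normalized to untreated cells; concentration-response curves fitted and classified.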
# [14] = molecular target: Ferritin light chain (Equus caballus) (UniProt P02791); assay: qHTS Validation Assay for Identification of Novel General Anesthetics (AID 2323); further: on the % scale 0 is the no-effect control and ±100 the full control effect
# Sequence of Ferritin light chain (Equus caballus) (P02791 2-175 limits assumed): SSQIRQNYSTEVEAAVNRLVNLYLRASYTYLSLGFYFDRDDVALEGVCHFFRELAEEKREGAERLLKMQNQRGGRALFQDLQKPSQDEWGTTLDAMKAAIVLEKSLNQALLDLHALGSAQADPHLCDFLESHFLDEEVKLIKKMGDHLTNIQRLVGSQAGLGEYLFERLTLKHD
# Summary of the method: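 10 uM horse-spleen apoferritin + 1-AMA (50% saturated, PBS); cpd pin-transferred, 10 min RT. Ex 380/Em 535 nm endpoint. Activity normalized between free 1-AMA and 1-AMA/apoferritin; 4-parameter Hill fit of concentration-response.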
# [15] = molecular target: ATP-dependent DNA helicase Q1 (Homo sapiens) (UniProt P46063); assay: qHTS Validation Assay for Inhibitors of RecQ-Like Dna Helicase 1 (RECQ1) (AID 2353);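 further: plate controls were DMSO vehicle for no effect and enzyme-free control for full effect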
# Sequence of ATP-dependent DNA helicase Q1 (Homo sapiens) (P46063 whole entry, looked up): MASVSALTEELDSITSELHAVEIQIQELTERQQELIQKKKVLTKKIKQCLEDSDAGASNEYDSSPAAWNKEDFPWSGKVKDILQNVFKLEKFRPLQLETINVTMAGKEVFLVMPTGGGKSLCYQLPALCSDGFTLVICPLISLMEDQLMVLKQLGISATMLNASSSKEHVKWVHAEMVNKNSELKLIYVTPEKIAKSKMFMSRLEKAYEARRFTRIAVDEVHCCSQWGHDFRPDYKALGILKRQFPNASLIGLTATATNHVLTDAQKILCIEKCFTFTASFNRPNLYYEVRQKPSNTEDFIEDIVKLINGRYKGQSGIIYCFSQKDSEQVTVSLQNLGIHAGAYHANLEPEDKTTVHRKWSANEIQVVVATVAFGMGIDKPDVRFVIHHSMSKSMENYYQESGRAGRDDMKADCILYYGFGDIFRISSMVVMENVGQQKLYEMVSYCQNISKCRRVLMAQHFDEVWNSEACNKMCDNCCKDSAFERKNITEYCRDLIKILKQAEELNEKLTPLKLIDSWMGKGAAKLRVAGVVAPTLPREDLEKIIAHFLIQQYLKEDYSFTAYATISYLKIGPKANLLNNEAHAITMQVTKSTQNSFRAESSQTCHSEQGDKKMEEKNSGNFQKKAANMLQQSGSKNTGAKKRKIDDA
# Summary of the method: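 50 nM RECQ1T1 preincubated 15 min with compound in Tris pH 8.0 buffer with MgCl2, DTT, Tween-20 and 2.5 ug/ml poly(dI-dC); started with 200 nM TAMRA/BHQ-2 forked duplex and 2 mM ATP. Unwinding read as fluorescence (525/598 nm), two reads 2 h apart.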
# [16] = molecular target: RecQ-like DNA helicase BLM (Homo sapiens) (UniProt P54132); assay: qHTS Validation Assay for Inhibitors of Bloom's syndrome helicase (BLM) (AID 2364);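 further: plate controls were DMSO vehicle for no effect and enzyme-free control for full effect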
# Sequence of RecQ-like DNA helicase BLM (Homo sapiens) (P54132 whole entry, looked up): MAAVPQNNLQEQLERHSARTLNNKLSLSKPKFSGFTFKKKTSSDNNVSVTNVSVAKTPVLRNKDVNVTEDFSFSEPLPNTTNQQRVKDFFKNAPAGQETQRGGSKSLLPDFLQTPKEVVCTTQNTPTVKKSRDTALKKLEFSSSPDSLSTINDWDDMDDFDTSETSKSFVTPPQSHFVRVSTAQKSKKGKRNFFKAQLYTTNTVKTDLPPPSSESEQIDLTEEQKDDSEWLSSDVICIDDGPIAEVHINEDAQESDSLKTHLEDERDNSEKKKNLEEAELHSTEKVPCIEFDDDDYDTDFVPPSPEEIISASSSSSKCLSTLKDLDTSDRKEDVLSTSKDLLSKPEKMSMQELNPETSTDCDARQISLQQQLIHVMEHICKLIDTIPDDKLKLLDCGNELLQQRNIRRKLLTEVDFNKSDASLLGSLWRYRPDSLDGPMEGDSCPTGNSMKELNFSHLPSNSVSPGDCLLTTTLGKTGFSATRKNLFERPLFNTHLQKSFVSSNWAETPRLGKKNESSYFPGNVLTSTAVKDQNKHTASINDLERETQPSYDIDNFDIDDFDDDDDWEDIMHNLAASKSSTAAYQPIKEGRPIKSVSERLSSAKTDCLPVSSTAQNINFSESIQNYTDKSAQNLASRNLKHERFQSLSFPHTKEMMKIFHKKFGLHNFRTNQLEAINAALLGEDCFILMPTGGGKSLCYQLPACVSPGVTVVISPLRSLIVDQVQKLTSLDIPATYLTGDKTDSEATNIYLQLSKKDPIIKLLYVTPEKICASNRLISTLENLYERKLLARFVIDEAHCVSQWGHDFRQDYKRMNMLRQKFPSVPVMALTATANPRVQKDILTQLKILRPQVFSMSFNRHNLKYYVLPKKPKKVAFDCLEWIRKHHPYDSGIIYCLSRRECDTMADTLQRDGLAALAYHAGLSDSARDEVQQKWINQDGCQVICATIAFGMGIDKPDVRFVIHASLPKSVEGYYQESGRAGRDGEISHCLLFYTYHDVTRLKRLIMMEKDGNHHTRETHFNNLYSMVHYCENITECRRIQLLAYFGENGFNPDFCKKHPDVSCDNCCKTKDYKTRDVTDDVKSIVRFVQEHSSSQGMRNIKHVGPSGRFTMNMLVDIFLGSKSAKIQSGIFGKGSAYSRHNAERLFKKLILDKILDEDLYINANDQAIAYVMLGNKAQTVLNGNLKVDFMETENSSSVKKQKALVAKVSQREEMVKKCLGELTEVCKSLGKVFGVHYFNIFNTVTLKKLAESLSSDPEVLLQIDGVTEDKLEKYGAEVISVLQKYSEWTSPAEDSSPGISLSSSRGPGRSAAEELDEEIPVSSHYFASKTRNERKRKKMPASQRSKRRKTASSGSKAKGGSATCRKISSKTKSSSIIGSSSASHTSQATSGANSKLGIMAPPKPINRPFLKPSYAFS
# Summary of the method: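 Forked 20-bp duplex substrate (200 nM, TAMRA/BHQ-2) plus 2 mM ATP added after 15 min compound preincubation with 50 nM enzyme, pH 8.0, poly(dI-dC) 2.5 ug/ml. Strand separation followed by fluorescence (525/598 nm) over 2 h, normalized to enzyme-free and DMSO controls.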
# [17] = Validation screen for small molecules that induce DNA re-replication in MCF 10A normal breast cells (AID 463097); further: 0% is about no effect; nearly all actives have a fitted effect of over 60% in size
# Summary of the method: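 250 MCF 10A cells/well; compound pin-transferred; 48 hr, 37 C, 5% CO2; Hoechst 40 min; imaged 405/500-530 nm. Hits = more high-intensity nuclei.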
# [18] = molecular target: Thyrotropin receptor (Homo sapiens) (UniProt P16473); assay: qHTS Assay for Antagonists of the Thyroid Stimulating Hormone Receptor (AID 488980); further: 0% is about no effect
# Sequence of Thyrotropin receptor (Homo sapiens) (P16473 whole entry, looked up): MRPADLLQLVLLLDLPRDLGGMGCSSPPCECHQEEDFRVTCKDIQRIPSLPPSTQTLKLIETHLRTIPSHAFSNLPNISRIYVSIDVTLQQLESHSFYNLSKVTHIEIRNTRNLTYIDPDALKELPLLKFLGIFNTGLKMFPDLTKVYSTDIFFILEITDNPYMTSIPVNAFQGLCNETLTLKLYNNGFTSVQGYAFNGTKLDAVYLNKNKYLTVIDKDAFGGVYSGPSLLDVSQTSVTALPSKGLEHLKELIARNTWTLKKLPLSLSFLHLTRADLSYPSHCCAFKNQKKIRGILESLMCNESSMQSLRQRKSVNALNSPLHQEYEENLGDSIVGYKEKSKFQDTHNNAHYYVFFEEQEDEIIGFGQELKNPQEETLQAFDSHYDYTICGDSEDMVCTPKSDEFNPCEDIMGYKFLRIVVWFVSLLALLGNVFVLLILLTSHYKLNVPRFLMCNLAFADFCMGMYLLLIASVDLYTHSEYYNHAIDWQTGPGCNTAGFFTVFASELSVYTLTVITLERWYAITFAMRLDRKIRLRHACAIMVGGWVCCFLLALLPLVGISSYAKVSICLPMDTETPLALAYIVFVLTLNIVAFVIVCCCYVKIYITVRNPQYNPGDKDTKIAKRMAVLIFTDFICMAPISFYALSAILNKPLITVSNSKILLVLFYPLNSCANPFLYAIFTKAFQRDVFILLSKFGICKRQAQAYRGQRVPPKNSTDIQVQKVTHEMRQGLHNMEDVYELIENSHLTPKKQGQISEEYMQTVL
# Summary of the method: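 TSHR-HEK293 cells; 70 uM RO 20-1724 PDE inhibitor; compound + EC80 TSH (4 nM final); anti-cAMP cryptate antibody/cAMP-d2 in lysis buffer, 30 min RT; HTRF 665/620 nm read.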
# [19] = molecular target: Galactokinase (Homo sapiens) (UniProt P51570); assay: qHTS Validation Assay for Inhibitors of Human Galactokinase (GALK) (AID 493189); further: 0% is about no effect
# Sequence of Galactokinase (Homo sapiens) (P51570 whole entry, looked up): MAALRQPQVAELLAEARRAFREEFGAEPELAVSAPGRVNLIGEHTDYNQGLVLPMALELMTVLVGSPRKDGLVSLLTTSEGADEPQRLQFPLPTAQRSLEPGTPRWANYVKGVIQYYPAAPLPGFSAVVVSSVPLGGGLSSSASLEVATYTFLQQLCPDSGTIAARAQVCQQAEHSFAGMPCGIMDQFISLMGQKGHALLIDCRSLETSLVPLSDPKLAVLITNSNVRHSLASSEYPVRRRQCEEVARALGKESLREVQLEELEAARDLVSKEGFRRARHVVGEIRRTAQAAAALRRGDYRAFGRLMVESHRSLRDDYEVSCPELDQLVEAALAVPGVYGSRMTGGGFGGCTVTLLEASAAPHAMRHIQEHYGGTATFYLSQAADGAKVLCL
# Summary of the method: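 Luminescence from leftover ATP (Kinase-Glo Plus, 10 min) served as read-out after a 1 h room-temperature reaction of 5 nM GALK, 100 uM galactose and 35 uM ATP at pH8.0.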
# [20] = Validation screen for small molecules that induce DNA re-replication in SW480 colon adenocarcinoma cells (AID 504364); further: 0% is about no effect
# Summary of the method: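 250 cells/well; compound pinned in; 48 hr, 37 C, 5% CO2; Hoechst added, 40 min; nuclear fluorescence imaged, 405 ex / 500-530 em; re-replication scored as increase in high-intensity nuclei.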
smiles,measurement,setting,value
O=C(NCCC1CCCCN1S(=O)(=O)c1ccc(Cl)cc1)C(=O)NCc1ccco1 (configuration not stated),Potency,[1],89.1 µM (active)
COc1ccc(C(NCC(=O)NC(C)c2ccc(Cl)cc2)c2ccccc2)cc1 (configuration not stated),Potency,[1],inactive
COc1ccc(CNc2cc3c(cn2)CN(C)CCN3)cc1OC,activity,[2],6.61%
same,"activity change, negative = inhibition",[3],1.57% [at 85.7 µM]
same,activity,[4],0.597%
same,activity,[5],7.35%
CN1CCN(CC/C=C2/c3ccccc3Sc3ccc(S(=O)(=O)N(C)C)cc32)CC1,Potency,[6],inactive
same,outcome,[7],inactive
same,Potency,[8],7.08 µM (active)
same,Potency,[9],11.2 µM (active)
same,Potency,[10],10 µM (active)
same,Potency,[11],inactive
same,Potency,[12],5.01 µM (active)
same,outcome,[13],inactive
same,outcome,[14],inactive
same,outcome,[15],inactive
same,Potency,[16],inactive
same,Potency,[17],inactive
same,outcome,[18],inactive
same,outcome,[19],inactive
same,Potency,[20],inactive
CCCC1c2cccn2CCN1C(=O)Nc1ccccc1Br (configuration not stated),activity,[2],-6.73%
same,"activity change, negative = inhibition",[3],-3.12%
same,activity,[4],-13.8%
same,activity,[5],-7.98%
Cc1ccc(Cn2c(=O)c3ccccc3n3c(CCC(=O)N4CCC(N5CCCCC5)CC4)nnc23)cc1,activity,[2],-6.25%
same,"activity change, negative = inhibition",[3],-4.42%
same,activity,[4],-14.2%
same,activity,[5],-2.33%
O=C(NCc1ccc2c(c1)OCO2)c1sc(=S)n2c1[nH]c(=O)c1ccc(Cl)cc12,activity,[2],-88.3%
same,Potency,[3],24.1 µM (active)
same,activity,[4],-87.4%
same,activity,[5],-92.6%
COc1ccc2cc(CNc3ccc(C)cc3)c(=O)n(CC(=O)Nc3cccc(C(F)(F)F)c3)c2c1,activity,[2],-6.71%
same,"activity change, negative = inhibition",[3],-9.44%
same,activity,[4],-13.5%
same,activity,[5],-7.35%
O=C(Cn1c(=O)oc2cc(S(=O)(=O)N3CCCC3)ccc21)NCCC1=CCCCC1,activity,[2],-0.904%
same,"activity change, negative = inhibition",[3],0.588%
same,activity,[4],1.35%
same,activity,[5],-61.9%
Cc1ccc(-c2ccc(N)nc2)c2cccnc12,activity,[2],-62.1%
same,"activity change, negative = inhibition",[3],1.37%
same,activity,[4],-2.78%
same,activity,[5],1.29%
COc1ccc(CCNC(=O)c2ccc(CN3C(=O)CCn4nccc43)cc2)cc1OC,activity,[2],-29.4%
same,Potency,[3],24.1 µM (active)
same,activity,[4],-12.4%
same,activity,[5],-27%
Cn1c(C(=O)NCCN2CCCCC2)cc2c1CCN(Cc1cccc(F)c1)C2,activity,[2],7.65%
same,"activity change, negative = inhibition",[3],15.7%
same,activity,[4],7.53%
same,activity,[5],7.04%
O=C(CCc1nnc2n(Cc3ccc(F)cc3)c(=O)c3ccccc3n12)NCCN1CCCC1,activity,[2],-4.07%
same,"activity change, negative = inhibition",[3],-0.511%
same,activity,[4],-16.1%
same,activity,[5],2.1%
Cc1ccc(S(=O)(=O)c2nnn3c2nc(N2CCC(N4CCCCC4)CC2)c2ccccc23)cc1C,activity,[2],-1.85%
same,"activity change, negative = inhibition",[3],0%
same,activity,[4],-9.07%
same,activity,[5],-3.83%
CCc1ccc(N2C(=O)c3cc4sccc4n3CC2(C)C(=O)NC2CCCCCC2)cc1 (configuration not stated),activity,[2],-4.01%
same,"activity change, negative = inhibition",[3],0.902%
same,activity,[4],-5.2%
same,activity,[5],-7.25%
C[S+](=O)([O-])N1CCC(Cn2ccc3c(N4CCOCC4)nc(-c4cccc5[nH]ncc45)cc32)CC1,activity,[2],-13.4%
same,"activity change, negative = inhibition",[3],-3.16%
same,activity,[4],-5.17%
same,activity,[5],-54.3%
CC(C)CCn1c(=O)c2ccccc2n2c(CCC(=O)N3CCN(c4cccc(Cl)c4)CC3)nnc12,activity,[2],1.55%
same,"activity change, negative = inhibition",[3],1.8%
same,activity,[4],-55.2%
same,activity,[5],-8.01%
CC1CCN(CCCNC(=O)CCc2nnc3n(Cc4ccccc4Cl)c(=O)c4ccccc4n23)CC1,activity,[2],-11.4%
same,"activity change, negative = inhibition",[3],-3.45%
same,activity,[4],-14.4%
same,activity,[5],-7.41%
CC1CCCCC1NC(=O)C1(C)Cn2c(cc3sccc32)C(=O)N1Cc1ccc(Cl)cc1 (configuration not stated),activity,[2],-7.44%
same,"activity change, negative = inhibition",[3],-6.06%
same,activity,[4],-8.12%
same,activity,[5],-8.77%
O=C(NCc1ccccc1)c1ccc2c(=O)nc3c(-c4ccccc4F)n[nH]n3c2c1,activity,[2],-13.3%
same,Potency,[3],0.121 µM (active)
same,activity,[4],-8.4%
same,activity,[5],-13.5%
CCCC1c2cccn2CCN1C(=O)Nc1ccccc1C(F)(F)F (configuration not stated),activity,[2],-12.1%
same,"activity change, negative = inhibition",[3],-8.26%
same,activity,[4],-18.7%
same,activity,[5],-13.3%
COc1ccccc1-c1[nH]nc2ncc(C(=O)N3CCN(Cc4ccccc4)CC3)nc12,activity,[2],-51.3%
same,Potency,[3],35 µM (active)
same,activity,[4],-37.2%
same,activity,[5],-61.8%
Cc1cnc(C2CC2)n1C1CCN(S(=O)(=O)c2ccc3c(c2)OCCO3)CC1,activity,[2],-0.0283%
same,"activity change, negative = inhibition",[3],-2.25%
same,activity,[4],-30.4%
same,activity,[5],-0.889%
